# Hit rate of the full screen: of about 410,000 compounds, about 1,200 (0.29%) were called active. About 2% were inconclusive and are not listed. Calls follow the shape of the dose curve; as a rule, active = well fitted activation curve with a large enough effect; inconclusive = small, poorly fitted or top-dose-only effect; inactive = flat fitted curve, though single readings scatter. Shown is part of a subset that was picked to be rich in actives.
# Test: qHTS of Nrf2 Activators; also: nearly all actives have a fitted effect of over 65% in size; as to activation: % of control where 0% means no effect
# Conditions: AREc32 ARE-luciferase reporter (MCF7-derived line), luminescence, 24 h; series mostly up to 46.1 µM; activation: at the top concentration
# Method in brief: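 AREc32 cells carrying an ARE-driven firefly luciferase reporter were seeded at 1000 cells/well in OPTI-MEM with 5% FBS, then exposed to compound for 24 hr at 37 deg C. Luminescence was read with Steady-Glo after 30 min at RT.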
# Potency is read from the fitted curve at half-maximal effect.
Compound,activation,Potency
CCN(CC)c1cc(NC2CCCCC2)c2c3c(onc13)-c1ccccc1C2=O,0.327% (inactive),
COc1cc(Cl)c(NC(=O)CC(C)S(=O)(=O)c2cc3c(cc2C)NC(=O)CO3)c(OC)c1 (stereo not drawn),3.6% (inactive),
COC(=O)c1ccc2nc(-c3ccc(Cl)cc3)c(Cc3cccc(F)c3)n2c1,0.65% (inactive),
O/N=C(\c1ccc2c(c1)OCCO2)C1CCCCC1,-0.368% (inactive),
c1ccc(Cc2c(-c3ccco3)nc3c4ccccc4ccn23)cc1,,6.31 µM (active)
Cc1ccc(-c2ccnc3nc(Sc4ncc(C(F)(F)F)cc4Cl)nn23)cc1,3.01% (inactive),
O=C(CSc1nc(Nc2ccc(F)c(F)c2)c2ccccc2n1)c1ccc(Cl)cc1,4.26% (inactive),
Cc1nc(N)sc1-c1ccccc1,8.19% (inactive),
CCCOc1ccc(-c2cccc(NS(=O)(=O)c3ccccc3)c2)nn1,5.26% (inactive),
Cc1cccc(NC(c2cccc(F)c2)c2ccc3ccc(C)nc3c2O)n1 (stereo not drawn),14.1% (inactive),
CCOc1cccc(/C=C/c2ccc3ccccc3n2)c1OC(C)=O,-0.0343% (inactive),
CCCS(=O)(=O)c1c(Nc2ccccc2C)sc(C(=O)c2ccccc2)c1N,-0.703% (inactive),
O=C1/C(=C/c2cccs2)CCc2ccccc21,,11.2 µM (active)
Cc1cc(C(=O)NCCc2ccc(Cl)cc2)c(C)o1,0.668% (inactive),
Cc1ccccc1CNC(=O)Cn1c(C)c2cnn(-c3ccccc3)c(=O)c2c1C,3.21% (inactive),
O=C(COC(=O)/C=C/c1nc2ccccc2s1)Nc1ccccc1Oc1ccccc1,13.2% (inactive),
CCOCC(=O)Nc1cc(OC)c(Cl)cc1OC,-0.102% (inactive),
O=C(Nc1cc(-c2nc3ccccc3o2)ccc1Cl)c1cc([N+](=O)[O-])ccc1N1CCOCC1,-0.97% (inactive),
Cc1n[nH]c(=O)n1-c1ccc(Oc2ccccc2)cc1,-0.567% (inactive),
COc1ccc(/C=C/C(=O)c2cc(Br)ccc(=O)c2O)cc1,,12.6 µM (active)
CCCN1CCc2nc(N3CCN(C)CC3)ncc2C1,-0.347% (inactive),
COC(=O)c1ccc2nc(-c3ccc(F)cc3)c(Cc3ccc(C)cc3)n2c1,16.6% (inactive),
Cc1ccc(NC(=O)CN2C(=O)C(c3ccc(F)cc3)=NC23CCCCCC3)c(C)c1,-0.548% (inactive),

Compound,activation,Potency
CCOC(=O)c1ccc2c(c1)N(Cc1cccc(OC)c1)C(=O)c1ccccc1S2(=O)=O,5.65% (inactive),
Cc1cc(NCc2ccco2)n2c(nc3ccccc32)c1C#N,,5.01 µM (active)
CC(C)(C)OC(=O)N1CCC(c2c(C(=O)NCCc3ccsc3)cnn2-c2ccc(F)cc2F)CC1,3.21% (inactive),
CCOc1ccccc1C(=O)Nc1ccc2c(c1)N(C)C(=O)c1ccccc1S2,0.563% (inactive),
COc1cccc(C(=O)NCC(=O)OCc2cc(=O)n3ccsc3n2)c1,0.717% (inactive),
O=C(NCCc1csc(-c2ccc(C(F)(F)F)cc2)n1)C(=O)Nc1ccc(F)c(Cl)c1,0.286% (inactive),
CC(=O)c1cccc(NC(=O)c2nc(-c3ccccc3)n(-c3cccc(C)c3)n2)c1,4.2% (inactive),
Cc1cccc(NC(=O)Cn2nc(-c3ccc(Cl)cc3)c3ccccc3c2=O)c1,3.27% (inactive),
COc1ccc(NC(=O)c2sc3nc(-c4cc5cccc(OC)c5oc4=O)[nH]c(=O)c3c2C)cc1,-0.615% (inactive),
CNc1ccc(-c2nc(-c3ccco3)no2)cc1[N+](=O)[O-],,1.41 µM (active)
Cc1ccc(NC(=O)Cn2nnc3sc4c(c3c2=O)CCC(C)C4)cc1 (stereo not drawn),-0.46% (inactive),
Cc1cc(NC(=O)c2ccc(-c3ccc(Cl)cc3)o2)cc(-c2nc3ncccc3o2)c1O,0.209% (inactive),
Cc1c(CCNC(=O)c2ccc(C(F)(F)F)cc2)sc2nc(-c3ccc(F)cc3)nn12,0.42% (inactive),
COc1cccc(C(c2c(O)cc(C)n(Cc3ccco3)c2=O)N2CCN(c3ccccc3)CC2)c1 (stereo not drawn),-0.424% (inactive),
CCSc1nnc(-c2cc3c(s2)-c2ccccc2CC3)o1,,12.6 µM (active)
CN(C)C(=O)CSc1n[nH]c(-c2ccco2)n1,0.332% (inactive),
Cc1c(CNC(C)c2ccccc2)c(C(=O)O)c(C)n1Cc1c(F)cccc1Cl (stereo not drawn),0.867% (inactive),
FC(F)(F)c1cc(Nc2nc3ccccc3c3nncn23)ccc1Cl,-0.119% (inactive),
Cc1cc2nc(-c3ccc(NC(=O)c4cc5ccccc5o4)cc3)oc2cc1C,-0.225% (inactive),
O=C(Nc1ccccc1F)c1ccccc1-c1ccc(C(F)(F)F)cc1,-0.545% (inactive),
O=C(CSc1c2c(nc3ccc(Cl)cc13)CCCC2)NCc1ccco1,,11.2 µM (active)
O=C(Nc1ccc(Cl)cc1)c1ccsn1,,11.2 µM (active)
Cc1nc2ccc(S(=O)(=O)NC(C(=O)NCc3ccccc3Cl)C(C)C)cc2s1 (stereo not drawn),0.669% (inactive),

Compound,activation,Potency
Cc1nc(-c2ccccc2)sc1-c1nnc(C2CC2)o1,,15.8 µM (active)
Cc1cccc(S(=O)(=O)c2cn(Cc3ccccc3)c3cc(N4CCOCC4)c(F)cc3c2=O)c1,-1.05% (inactive),
CCOC(=O)c1ccc(CSc2nnc3cc(C)c4ccccc4n23)cc1,2.48% (inactive),
Cc1cc(C)cc(NC(=O)COC(=O)c2cc(C)oc2C)c1,0.443% (inactive),
O=C(c1cnc(Cl)c(Cl)c1)N1CCN(S(=O)(=O)c2ccc(F)cc2)CC1,0.398% (inactive),
COc1c(Cl)cc(Cl)cc1C(=O)Nc1cccc2cccnc12,4.52% (inactive),
Cc1ccnc(NC(=O)c2ccco2)n1,,12.6 µM (active)
CN(C)c1ccnc2sc(C(=O)c3ccccc3)c(N)c12,,10 µM (active)
COc1ccc(Oc2c(Cl)cnn(-c3ccccc3)c2=O)cc1,,12.6 µM (active)
CCn1c2ccccc2c2nnc(N3CCN(c4cc(C)ccc4C)CC3)nc21,-0.21% (inactive),
COc1cc(NC(=O)c2cc(C3CC3)nc3c2c(C)nn3-c2ccccc2)cc(OC)c1,0.696% (inactive),
CCOC(=O)c1c(C)oc2nc(C)nc(Nc3ccc(CC)cc3)c12,0.634% (inactive),
O=C(Nc1nnc(S(=O)(=O)N2CCCc3ccccc32)s1)c1cccc(F)c1,7.1% (inactive),
CCOc1cc(NC(=O)CCl)c(OCC)cc1NC(C)=O,,14.1 µM (active)
COc1ccc([N+](=O)[O-])cc1NC(=O)COC(=O)/C=C/c1ccco1,,11.2 µM (active)
COc1cccc(C(=O)c2sc3nc(-c4ccccc4)cc(C(F)(F)F)c3c2N)c1,22.5% (inactive),
CCOCCCNC(=O)c1c(NC(=O)Cc2coc3ccc(C)cc23)sc2c1CCC2,0.518% (inactive),
Cc1ccc(NC2=C(Cl)C(=O)OC2OC(=O)c2ccccc2C)cc1 (stereo not drawn),0.434% [at 9.22 µM] (inactive),
CC(C)(C)c1ccc(C(=O)N2CCC(c3nc(-c4ccc(S(=O)(=O)N5CCCC5)cc4)no3)CC2)cc1,-0.309% (inactive),
COc1ccc(Cl)cc1S(=O)(=O)N1CCC(c2ccncc2)CC1,3.31% (inactive),
O=C(c1ccc(F)cc1)n1c(=S)nc2ccccn21,,2.51 µM (active)
CCOc1ccc(CC(=O)NCCc2csc3nc(-c4ccccc4F)nn23)cc1,3.54% (inactive),
